This is part of a sample that, as a whole, favours compounds with a hit. Of some 83,000 tested, about 20% had one in any assay.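 Activity criterion: percent growth below 10, measured after cells in 96-well plates were exposed to a single compound concentration for 48 hours.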 A number with no mark means an inactive call. Active and inactive are the calls of the source.

For the test, the system named is TK-10 renal. Put plainly: NCI-60 one-dose screen, 48 h (100 = growth as untreated, 0 = no growth, -100 = all killed). Particulars: 10 µM unless noted. The method, then: Growth inhibition of the TK-10 human tumor cell line is measured as a screen for anti-cancer activity. Cells are grown in 96 well plates and exposed to the test compound for 48 hours. Compounds are tested at a single concentration, which is 10^-5 M for most compounds. The reported endpoint is percent growth (GI% or GIPRCNT), where numbers from 0 - 100% represent growth inhibition, and numbers from -100% - 0 represent cell death. For example, a value of 40 represents 60% growth inhibition. A value of 0 means no net growth occurred over the course of the experiment. A value of -40 indicates 40% of cells at the beginning of the experiment died by the end of the experiment. A value of -100 means all cells are dead at the end of the experiment.
NCI-60 Human Tumor Cell Lines Screen was performed using the standard one-dose NCI protocol, which is described in more detail at https://dtp.cancer.gov/discovery_development/nci-60/default.htm.
Compounds with GIPRCNT values below 10 were considered active. Activity score was based on GIPRCNT using the following formula: […]
Score is 0 for GIPRCNT values of 100 or above, 50 for GIPRCNT values of 0, and 100 for GIPRCNT values of -100.
Take `O=C(O)c1cccc(-n2ncc(Cl)c(Cl)c2=O)c1`: the growth is 154%.

Turning to `COC(c1ccc2c(c1)OCO2)C(C)Br` (stereo not given), the growth is 85.8%.

Take `O=C1C=C(c2ccccc2)C(O)(c2ccccc2)C1` (stereo not given): the growth is 99.6%.

Regarding `CCCCOC(=O)c1ccc(NC(=O)CCl)cc1`, the growth was 92%.

For the molecule `c1ccc(Nc2ccccn2)nc1`, the growth is 99.4%.

In the case of `CCCCNC(=O)c1ccc(OCC)cc1`, the growth was 105%.

In the case of `c1cc(CNCCNCc2ccncc2)ccn1`, the growth is 105%.

For the molecule `CC(=O)c1cccs1`, the growth is 103%.

Turning to `CC(=O)NC(CCC(=O)c1ccccc1)C(=O)O` (stereo not given), the growth was 93.8%.

As for `Cc1ccc(NC(=O)c2ccccc2Cl)cc1`, the growth is 115%.

`C=CCC(OC(C)=O)c1ccc(OC)c(OC)c1` (stereo not given): the growth was 102%.

Turning to `COc1cccc2c1Cc1ccccc1-2`, the growth is 134%.

In the case of `CC1(C)CC(=O)C=C(N)C1`, the growth was 99.2%.

On to `CC(=O)Nc1ncc(S(=O)(=O)c2ccc([N+](=O)[O-])cc2)s1`, for which the growth was 105%.

In the case of `C/C(=N\Nc1ccc([N+](=O)[O-])cc1[N+](=O)[O-])c1ccc(Br)cc1`, the growth is 105%.

For `CN(C)Cc1ccccn1`, the growth was 105%.

With `CCOP(=O)(OCC)/C(=C\N1C(=O)CC(=O)NC1=S)C(=O)OC`, the growth was 112%.

Turning to `CC1=CC(=Nc2ccc(N(C)C)cc2)C=C(C)C1=O`, the growth is 133%.

Consider `O=C(CC(CC(=O)c1ccccc1)c1ccccn1)c1ccccc1`, for which the growth is 123%.

Turning to `CCNC(=O)OCCc1c2ccccc2nc2ccccc12`, the growth is 132%.

As to `CCCCc1ccc2nc(NC(=O)OC)[nH]c2c1`, the growth was 57.6%.

Consider `CCOC(=O)c1cc(Cl)c(O)c(Cl)c1`, for which the growth is 108%.

For `C=C(c1ccc(N(C)C)cc1)c1ccc(N(C)C)cc1`, the growth was 58.2%.

`CCC(C)c1c(N)n(S(=O)(=O)c2ccc(C)cc2)oc1=O` (stereo not given): the growth was 101%.

`Cc1[nH]c(=S)[nH]c(=O)c1C`: the growth is 107%.

For the molecule `Cc1ccc(NC(=S)N2CCOCC2)cc1C`, the growth was 103%.

As for `O=C1Nc2ccccc2/C1=C\c1ccccc1O`, the growth was 124%.

As to `CCN(Cc1ccc(Cl)c(Cl)c1)c1ccc2nc(N)nc(N)c2c1C`, the growth was -84.3% (active).

As to `Cc1c(-c2ccc(C3CCCCC3)cc2)nc2ccc(F)cc2c1C(=O)O`, the growth is 74.7%.

As to `C=COC(=O)CCOCC(CC)CCCC` (stereo not given), the growth is 103%.

In the case of `CC(=O)NNC(=S)/N=C\C(C(=O)c1ccccc1)=C(/O)c1ccccc1`, the growth was 130%.

On to `CC1CCC(C)(C)c2ccccc21` (stereo not given), for which the growth was 104%.

With `C=CCc1cc(OC)c(OC)c(OC)c1`, the growth is 104%.

In the case of `CCN(C(C)=O)c1ccc([N+](=O)[O-])cc1`, the growth was 93%.

As for `CC(=O)CSc1ncnc2nc[nH]c12`, the growth was 88.8%.

With `O=C(O)c1ccccc1Cc1ccc2c(c1)CCCC2`, the growth is 103%.

For the molecule `N#CC1(O)CCCCC1`, the growth is 102%.

`Cc1ccnc(Nc2nc3ccccc3[nH]2)n1`: the growth was 113%.

Regarding `C=C(C)[C@@H]1CC[C@]2(CO)CC[C@]3(C)[C@H](CC[C@@H]4[C@@]5(C)CC[C@H](O)C(C)(C)[C@@H]5CC[C@]43C)[C@@H]12`, the growth is 51%.

Regarding `CCC(=O)C1C(=O)c2ccccc2C1=O`, the growth is 114%.
